# Reference: PubChem BioAssay (NCATS)
# “And” between values parts separate entries of the source, which are not always exact repeats. Equal values may be shown once. Inconclusive results are not listed. Entries that show only a call come without a potency. The source made the active and inactive calls. Unless noted, the call rests on the fitted dose curve; in most records, active means well fitted curve in the direction sought with a large enough effect; inconclusive means small, poorly fitted or top-dose-only effect, or another doubt; inactive means no such curve, though single readings can be large; an effect the other way counts as inactive or inconclusive.
# Assays:
# [1] = P-glycoprotein substrates identified in KB-3-1 adenocarcinoma cell line, qHTS therapeutic library screen (AID 1346986); further: nearly all actives have a fitted effect of over 60% in size;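 further: potency means the concentration at half of the fitted maximal effect; potency is for cytotoxicity meaning loss of cell viability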
# Summary of the method: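 In 1536-well format, 500 cells/well received pinned compound titrations and were incubated 72 h, 5% CO2. Viability was read by CellTiter-Glo; cytotoxic if AC50 < 10 uM and efficacy >50%.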
# [2] = P-glycoprotein substrates identified in KB-8-5-11 adenocarcinoma cell line, qHTS therapeutic library screen (AID 1346987); further: nearly all actives have a fitted effect of over 65% in size; further: potency means the concentration at half of the fitted maximal effect
# Summary of the method: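 Compounds are pinned in dose-response onto KB-8-5-11 cells (500 cells/well, colchicine-free medium) and left 72 h at 37 degree C. CellTiter-Glo luminescence then yields AC50 values.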
# [3] = Primary qHTS for inhibitors of nuclear receptor binding SET domain protein 2 (NSD2) in an isogenic RCH-ACV NSD2 p.E1099K mutant (9B) (AID 1645876); further: nearly all actives have a fitted effect of over 70% in size; further: potency means the concentration at half of the fitted maximal effect
# [4] = Primary qHTS for inhibitors of nuclear receptor binding SET domain protein 2 (NSD2) in an RCH-ACV wild type WT cells (2C) (AID 1645877); further: nearly all actives have a fitted effect of over 70% in size; further: potency means the concentration at half of the fitted maximal effect
# [5] = target: Glutathione peroxidase 1 (Homo sapiens) (UniProt P07203); assay: Primary qHTS Assay for Inhibitors of Recombinant Selenoprotein Glutathione Peroxidase 1 (GPX1) (AID 1845191); further: nearly all actives have a fitted effect of over 65% in size; further: potency means the concentration at half of the fitted maximal effect
# Chain of Glutathione peroxidase 1 (Homo sapiens) (P07203 whole entry, looked up): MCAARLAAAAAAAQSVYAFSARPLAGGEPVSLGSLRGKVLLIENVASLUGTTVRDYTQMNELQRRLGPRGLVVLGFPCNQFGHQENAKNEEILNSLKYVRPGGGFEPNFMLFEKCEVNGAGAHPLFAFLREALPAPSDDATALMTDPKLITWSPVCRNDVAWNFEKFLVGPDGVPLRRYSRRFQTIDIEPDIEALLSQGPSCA
# Summary of the method: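 GR-coupled readout: NADPH consumption tracked by fluorescence, ex 340/em 450 nm, at t=0 and after 15 min at RT. Final mix 10 nM GPX1, 1 mM GSH, 0.5 mM CHP, 0.5 mM NADPH, 100 nM GR, 0.01% BSA, following 30 min enzyme–compound preincubation.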
# [6] = target: Phospholipid hydroperoxide glutathione peroxidase GPX4 (Homo sapiens) (UniProt P36969); assay: Primary qHTS Assay for Inhibitors of Recombinant Selenoprotein Glutathione Peroxidase 4 (GPX4) (AID 1845192); details: outcome: dose series up to 50 µM unless noted; further: nearly all actives have a fitted effect of over 65% in size
# Chain of Phospholipid hydroperoxide glutathione peroxidase GPX4 (Homo sapiens) (P36969 whole entry, looked up): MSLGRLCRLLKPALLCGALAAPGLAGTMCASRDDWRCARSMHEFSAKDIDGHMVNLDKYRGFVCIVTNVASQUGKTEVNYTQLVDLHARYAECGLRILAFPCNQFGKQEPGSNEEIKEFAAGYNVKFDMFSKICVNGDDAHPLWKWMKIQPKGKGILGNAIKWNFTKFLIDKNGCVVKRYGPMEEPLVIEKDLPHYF
# Summary of the method: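 Steps: GPX4 plus compound, 30 min RT; add GR/GSH/NADPH master mix; start with cumene hydroperoxide; read 340/450 nm fluorescence at 0 and 15 min. Finals were 200 nM GPX4, 1 mM GSH, 0.5 mM CHP, 0.5 mM NADPH, 100 nM GR.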
# [7] = qHTS drug screen for cell cycle checkpoint inhibitors in PARPi-resistant BRCA-mutant ovarian cancer cell lines. (AID 1963452; calls by dose curve); details: PEO1/OlaR viability, CellTiter-Glo luminescence, 96 h, stronger effect = lower value
# Summary of the method: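 PEO1, PEO4 and PEO1/OlaR ovarian cancer cells, 600 per well, exposed 96 h at 37C to a dilution series. Viability read by CellTiter-Glo luminescence, normalized to DMSO and empty wells; activity summarized as Z-AUC.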
# [8] = qHTS assay to identify inhibitors of the type 1 interferon - major histocompatibility complex class I in skeletal muscle: Counter screen cell viability and HiBit confirmation (AID 1347412); details: iHSKM muscle cells + IFN-b, HiBiT or CellTiter-Glo, 24 h; HiBiT; at 45.9 µM (top of the series); further: nearly all actives have a fitted effect of over 60% in size
# Summary of the method: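 Human myoblast knock-in line, 4.0 ng/ml IFN-beta stimulation, 24 h compound treatment. Endpoints: HiBiT lytic luminescence (HLA-B level) and CellTiter Glo (ATP). Dosing 12 concentrations, 3-fold steps, 46 uM highest final.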
# [9] = target: Calcium and integrin-binding protein 1 (Homo sapiens) (UniProt Q99828); assay: Primary qHTS for Identification of Calcium Integrin Binding Protein 1 (CIB1) Competitor (AID 1508620);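 further: GST tagged CIB1 binding a fluorescein labelled alphaIIb integrin peptide tracer; top concentration of the series differs between compounds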
# Chain of Calcium and integrin-binding protein 1 (Homo sapiens) (Q99828 whole entry, looked up): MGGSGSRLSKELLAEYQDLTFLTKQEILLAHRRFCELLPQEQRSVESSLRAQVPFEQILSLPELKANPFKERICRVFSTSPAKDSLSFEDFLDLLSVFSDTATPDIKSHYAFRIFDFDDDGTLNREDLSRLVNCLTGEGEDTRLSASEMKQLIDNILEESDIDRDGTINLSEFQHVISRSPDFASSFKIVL
# Summary of the method: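 Fluorescence polarization competition: GST-tagged CIB1 (1 uM final) preincubated with compound 15 min at room temperature, then FITC-labelled alphaIIb peptide (100 nM final) added. After 15 min at room temperature, polarization read at Ex 480/Em 540.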
# [10] = qHTS to identify inhibitors of the type 1 interferon - major histocompatibility complex class I in skeletal muscle: primary screen against the NCATS Mechanism Interrogation Plate v5.0 (MIPE) Libary (AID 1347411); further: nearly all actives have a fitted effect of over 65% in size
# Summary of the method: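 Luminescence from CRISPR HiBit-tagged endogenous HLA-B in human myoblasts reported MHC class I level after 24 h of IFN-beta (4 ng/ml) plus compound. Compounds ran as 11-point 1:3 series, top 46 uM final.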
# [11] = Primary qHTS for small molecule stabilizers of the endoplasmic reticulum resident proteome: Secreted ER Calcium Modulated Protein (SERCaMP) assay (AID 1508630)
# Summary of the method: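 The SH-SY5Y reporter protocol was run at 3 concentrations up to 38.3 uM (primary) or 11 concentrations (follow-up): 16 h compound, 100 nM thapsigargin for 4 h, then extracellular luciferase luminescence.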
# [12] = target: Cytochrome P450 3A4 (Homo sapiens) (UniProt P08684); assay: qHTS Assay for Inhibitors and Substrates of Cytochrome P450 3A4 (AID 884); further: potency means the concentration at half of the fitted maximal effect; nearly all actives have a fitted effect of over 50% in size
# Chain of Cytochrome P450 3A4 (Homo sapiens) (P08684 whole entry, looked up): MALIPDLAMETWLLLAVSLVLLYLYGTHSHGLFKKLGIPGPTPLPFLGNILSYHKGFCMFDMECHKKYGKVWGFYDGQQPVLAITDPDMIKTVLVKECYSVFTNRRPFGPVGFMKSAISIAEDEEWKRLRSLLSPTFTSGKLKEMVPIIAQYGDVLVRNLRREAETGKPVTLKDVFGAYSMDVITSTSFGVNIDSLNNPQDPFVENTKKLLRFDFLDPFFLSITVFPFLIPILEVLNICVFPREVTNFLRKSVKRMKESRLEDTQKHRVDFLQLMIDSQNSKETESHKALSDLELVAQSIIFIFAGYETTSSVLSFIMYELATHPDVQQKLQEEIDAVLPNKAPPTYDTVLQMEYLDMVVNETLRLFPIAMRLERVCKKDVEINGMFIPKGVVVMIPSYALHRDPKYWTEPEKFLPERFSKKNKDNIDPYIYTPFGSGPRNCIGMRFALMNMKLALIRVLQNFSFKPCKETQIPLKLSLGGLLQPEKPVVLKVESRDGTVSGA
# Summary of the method: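 Luminescent readout of luciferin produced by CYP3A4 (20 nM) dealkylation of Luciferin-PPXE, 25 uM (its KM). NADPH-driven reaction ran 60 min at RT after 10 min compound preincubation; data scaled to 57 uM ketoconazole as 100% inhibition.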
# [13] = target: Cytochrome P450 3A4 (Homo sapiens) (UniProt P08684); assay: qHTS Assay for Activators of Cytochrome P450 3A4 (AID 885); further: nearly all actives have a fitted effect of over 65% in size
# Summary of the method: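 Using 20nM recombinant human CYP3A4 in potassium phosphate (200mM), substrate Luciferin-PPXE at 25uM, luminescent luciferin detection followed a 60-min RT NADPH reaction; data scaled to 57 uM ketoconazole.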
# [14] = Confirmation and Secondary Assay for Modulators of Hemoglobin Beta Chain Splicing at IVS2 654 locus (AID 910);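 further: HeLa cells stably carrying EGFP split by mutant beta-globin IVS2-654 intron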
# Summary of the method: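 HeLa cells stably expressing EGFP interrupted by β-globin IVS2-654 intron, seeded overnight in Opti-MEM/2% FCS, then treated 2 days at 37 °C. Restored splicing read as total peak GFP intensity per well by laser scanning cytometry (488 nm excitation, 500–520 nm emission); 500 nM antisense PNA as control.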
# [15] = Confirmation and Secondary Assay for Modulators of Hemoglobin Beta Chain Splicing at IVS2 705 locus (AID 930);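 further: HeLa cells stably expressing the EGFP-705 splicing reporter; GFP fluorescence per well restored by corrected splicing of the IVS2-705 intron in EGFP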
# Summary of the method: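 Per-well GFP, captured at 1 x 8 µm resolution with 488 nm excitation, served as the read-out for HeLa EGFP-705 cells incubated 2 days with test compound versus DMSO.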
# [16] = qHTS Assay for Lipid Storage Modulators (AID 1519; calls by dose curve); details: Drosophila S3 cells, BODIPY lipid droplet/cell ratio, laser cytometry, cells loaded with oleic acid
# Summary of the method: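 Cells seeded at 5,000 per well were treated with compounds over a concentration series and loaded with oleic acid (400 uM, as added). Lipid droplet fluorescence (488 nm excitation, 500-530 nm channel) was read by laser-scanning cytometry and normalized to 20 uM Triacsin C.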
# [17] = target: Ubiquitin carboxyl-terminal hydrolase 1 (Homo sapiens) (UniProt O94782); assay: Inhibitors of USP1/UAF1: Pilot qHTS (AID 504865);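 further: rhodamine fluorescence freed from ubiquitin-rhodamine substrate followed over time; top concentration of the series differs between compounds; nearly all actives have a fitted effect of over 35% in size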
# Chain of Ubiquitin carboxyl-terminal hydrolase 1 (Homo sapiens) (O94782 whole entry, looked up): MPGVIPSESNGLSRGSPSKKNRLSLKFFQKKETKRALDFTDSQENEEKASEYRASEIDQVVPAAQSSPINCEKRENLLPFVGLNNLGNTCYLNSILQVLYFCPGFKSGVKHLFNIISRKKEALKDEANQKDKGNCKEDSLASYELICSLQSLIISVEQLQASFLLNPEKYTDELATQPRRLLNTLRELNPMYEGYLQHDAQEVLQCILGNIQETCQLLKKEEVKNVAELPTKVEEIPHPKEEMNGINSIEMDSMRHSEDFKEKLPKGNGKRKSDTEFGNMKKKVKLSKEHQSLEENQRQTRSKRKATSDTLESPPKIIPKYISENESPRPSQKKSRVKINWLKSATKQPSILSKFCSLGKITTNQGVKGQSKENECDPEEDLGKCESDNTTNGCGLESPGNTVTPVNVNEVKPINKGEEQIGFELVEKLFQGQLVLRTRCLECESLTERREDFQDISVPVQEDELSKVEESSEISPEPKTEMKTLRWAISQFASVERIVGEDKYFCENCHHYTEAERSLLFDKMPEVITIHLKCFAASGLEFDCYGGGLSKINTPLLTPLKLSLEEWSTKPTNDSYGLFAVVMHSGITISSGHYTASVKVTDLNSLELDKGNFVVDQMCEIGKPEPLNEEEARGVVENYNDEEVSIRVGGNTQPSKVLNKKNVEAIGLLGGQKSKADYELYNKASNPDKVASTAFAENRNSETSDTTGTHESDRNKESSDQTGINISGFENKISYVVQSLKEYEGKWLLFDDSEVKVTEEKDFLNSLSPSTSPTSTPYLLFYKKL
# Summary of the method: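 Enzyme-free wells gave the negative control, while test wells held 1nM USP1/UAF1 preincubated with compound for 15 min at room temperature. Ub-Rho at 150nM final started the reaction, and fluorescence at 480/540 nm was recorded kinetically.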
# [18] = measured here: PEO1 parental Z-AUC
smiles,measurement,setting,value
N#Cc1ccc(-c2c(-c3ncn[nH]3)sc(N3CCOCC3)c2C#N)c(F)c1,Potency,[1],2060 nM (active)
same,Potency,[2],5800 nM (active)
same,Potency,[3],1.03 µM (active) and 934 nM (active)
same,Potency,[4],651 nM (active) and 1.18 µM (active)
same,Potency,[5],inactive
same,Potency,[6],inactive
same,Z-AUC,[7],-1.04 (inactive)
same,Z-AUC,[7]; [18],-1.47
same,Z-AUC,[7]; measured here: PEO4 Z-AUC,-1.34
same,"activity change, negative = inhibition",[8],-34.7% (inactive)
CN1CCCN(C(=O)c2cccc(-c3ccc(/C=C4\C(=O)Nc5ccc(Cl)cc54)o3)c2)CC1,Potency,[1],8200 nM (active)
same,Potency,[2],9200 nM (active)
same,Potency,[3],0.231 µM (active)
same,Potency,[4],0.231 µM (active)
Clc1ccc2ncc(-c3cccc(NC4CCNC4)n3)n2c1 (centres undefined),Potency,[1],820 nM (active)
same,Potency,[2],10300 nM (active)
same,outcome,[9],inactive
same,Potency,[3],1.3 µM (active)
same,Potency,[4],1.16 µM (active)
same,Potency,[5],inactive
O=C(NOCCO)c1cc(CN2OCCCC2=O)c(F)c(F)c1Nc1ccc(I)cc1F,Potency,[1],inactive
same,Potency,[2],inactive
same,Potency,[10],inactive
same,Potency,[3],inactive
same,Potency,[5],inactive
Nc1ncnc2c1nc(Cl)n2C1O[C@H](CO)[C@@H](O)[C@H]1O (some centres undefined),Potency,[1],2910 nM (active)
same,Potency,[2],1840 nM (active)
same,Potency,[3],2.59 µM (active)
same,Potency,[4],1.84 µM (active)
CCCCCCCCCCCCC/C=C/[C@@H](O)[C@H](CO)N(C)C,"activity change, negative = cytotoxicity",[1],-2.89% [at 5.11 µM] (inactive)
same,outcome,[2],inactive [at 5.11 µM]
same,"activity change, negative = inhibition",[11],-20.6% [at 3.88 µM] (inactive)
same,"activity change, negative = viability loss",[3],-1.18% [at 4.96 µM] (inactive)
same,Potency,[5],inactive
CC(C)C(N)C(=O)OCC(CO)OCn1cnc2c(=O)[nH]c(N)nc21 (centres undefined),Potency,[1],inactive
same,Potency,[2],inactive
same,Potency,[10],inactive
same,Potency,[3],inactive
same,Potency,[4],inactive
same,Z-AUC,[7],0.614 (inactive)
same,Z-AUC,[7]; [18],1.06
same,Z-AUC,[7]; measured here: PEO4 Z-AUC,1.36
O=C1CCCC2=C1C(c1ncccc1Br)N=C(Nc1nc3ccccc3o1)N2 (centres undefined),Potency,[1],inactive
same,Potency,[2],inactive
same,outcome,[9],inactive
same,Potency,[5],inactive
O=C1CCCC2=C1C(c1ccccc1Br)N=C(Nc1nc3ccccc3o1)N2 (centres undefined),Potency,[1],inactive
same,Potency,[2],inactive
same,outcome,[9],inactive
same,Potency,[3],inactive
same,Potency,[4],inactive
same,Potency,[5],inactive
Cc1ccc(NS(=O)(=O)c2cc3c(cc2NCCO)NC(=O)CC3)cc1C,Potency,[1],inactive
same,Potency,[2],inactive
same,outcome,[9],inactive
same,Potency,[3],inactive
same,Potency,[5],inactive
COC[C@H](C)Oc1cc(O[C@@H](C)Cc2ccccc2)cc(C(=O)Nc2ccc(C(=O)O)cn2)c1,Potency,[1],inactive
same,Potency,[2],inactive
same,Potency,[3],inactive
same,Potency,[4],inactive
O=C1CCc2cc(S(=O)(=O)Nc3ccc(F)c(Cl)c3)c(F)cc2N1,Potency,[1],inactive
same,Potency,[2],inactive
same,outcome,[9],inactive
same,Potency,[3],inactive
same,Potency,[4],inactive
COc1cc(OC)c2ccc(=O)oc2c1,Potency,[12],31600 nM (active)
same,Potency,[13],inactive
same,outcome,[14],inactive
same,outcome,[15],inactive
same,"activity change, negative = inhibition",[16]; at 57.5 µM (top of the series),13.4% (inactive)
same,max response,[16]; measured here: cell count channel max response,9.58%
same,max response,[16]; measured here: lipid channel max response,25.2%
same,Potency,[17],inactive
same,Potency,[1],inactive
same,Potency,[2],inactive
same,Potency,[3],inactive
same,Potency,[4],inactive
same,Potency,[5],25500 nM (active)
